{
  "source": "PubChem BioAssay (EPA / NIEHS)",
  "note": "The source made the active and inactive calls. The calls were made as follows: active = hit-call score of the fitted dose curve at least 0.9, where 1 is the maximum; inactive = score below 0.9.",
  "data": [
    {"experiment": "ATG_BRE_CIS: Attagene CIS-FACTORIAL HepG2 Assay for human Bone Morphogenetic Protein (BMP) Response Element (BRE) (AID 2282933)", "details": "HepG2 BMP response element reporter, Attagene transcription factor profiling; actives raise or lower the signal", "method": "ATG_CIS is a cell-based, multiplexed-readout assay that uses HepG2, a human liver cell line, with measurements taken at 24 hours after chemical dosing in a 24-well plate.ATG_BRE_CIS is one of 52 assay component(s) measured or calculated from the ATG_CIS assay. It is designed to make measurements of mRNA induction, a form of inducible reporter, as detected with fluorescence intensity signals by Reverse transcription polymerase chain reaction (RT-PCR) and Capillary electrophoresis technology.Data from the assay component ATG_BRE_CIS was analyzed into 1 assay endpoint. This assay endpoint, ATG_BRE_CIS, was analyzed with bidirectional fitting relative to DMSO as the negative control and baseline of activity. Using a type of inducible reporter, measures of mRNA for gain or loss-of-signal activity can be used to understand the reporter gene at the transcription factor-level as they relate to the gene SMAD1. Furthermore, this assay endpoint can be referred to as a primary readout, because this assay has produced multiple assay endpoints where this one serves a reporter gene function. To generalize the intended target to other relatable targets, this assay endpoint is annotated to the dna binding intended target family, where the subfamily is Smad protein.\nHuman liver HepG2 cells are transiently transfected with multiple reporter transcription units (MRTUs) in 6-well plates using FuGene 6 reagent (Roche; 3 ml FuGene/1 mg DNA). The MRTU constructs are regulated by a cis-regulating element (promoter). […] A major difference between the CIS and TRANS system is that in CIS activities of endogenous TFs are measured, whereas the TRANS assay evaluates changes in activities of exogenous, chimeric NR-Gal4 proteins. […] At the end of 24 hour incubation, total RNA was isolated using TriZol reagent (Invitrogen). The isolated RNA is then reverse-transcribed using oligo(dT) primer and Mo-MLV reverse transcriptase (Invitrogen) with DNAse I (Ambion) treatment for 30 min. The one-tenth of the produced cDNA was amplified by PCR using Taq DNA polymerase (Invitrogen) and two reporter sequence-specific primers. The PCR products were fluorescently labeled by primer extension with 6-arboxyfluorescein (6-FAM) 5'-labeled reporter sequence-specific primer (2 min at 95 C, 20 s at 68 C and 10 min at 72 C) and these products were digested with 5U of HpaI (New England Biolabs) for 2h at 37 C. The fragments were purified using Qiaquick PCR columns (Qiagen), analyzed on an ABI 3130xL genetic analyzer (Applied Biosystems) with peak positions identified by using a set of X-rhodamine (ROX)-labeled MapMarker1000 molecular weight standards (BioVentures). The raw capillary electrophoresis data was processed using Attagraph software (Attagene).", "values": [
      {"smiles": "CCN(CCN)c1cccc(C)c1", "outcome": "inactive"},
      {"smiles": "CCC(C)S", "note": "(stereo not given)", "outcome": "inactive"},
      {"smiles": "CCCCCCC(=O)c1ccccc1", "outcome": "inactive"},
      {"smiles": "CCc1ncc(C)[nH]1", "outcome": "inactive"},
      {"smiles": "O=C1OC[C@H](Cc2cccc(O)c2)[C@H]1Cc1cccc(O)c1", "outcome": "inactive"},
      {"smiles": "CCOCCOCCOCC", "outcome": "inactive"},
      {"smiles": "CCCOC(=O)c1c(Cl)c(Cl)c(Cl)c(Cl)c1C(=O)OCCC", "outcome": "inactive"},
      {"smiles": "CCCCC(CC)(CO)CO", "outcome": "inactive"},
      {"smiles": "CCCCC(CC)COC(C)=O", "note": "(stereo not given)", "outcome": "inactive"},
      {"smiles": "CCN(CC)C(=O)N(CC)CC", "outcome": "inactive"},
      {"smiles": "CCC(C)c1cc([N+](=O)[O-])cc([N+](=O)[O-])c1OC(=O)OC(C)C", "note": "(stereo not given)", "AC50": "100 µM (active)"},
      {"smiles": "CC1(C)C(=O)N(Cl)C(=O)N1Br", "outcome": "inactive"},
      {"smiles": "C1CCOC1", "outcome": "inactive"},
      {"smiles": "c1ccc2[nH]cnc2c1", "outcome": "inactive"},
      {"smiles": "C[C@H]1C[C@@H](O)CC(C)(C)C1", "outcome": "inactive"},
      {"smiles": "C[C@H](CCC(=O)NCC(=O)O)[C@H]1CC[C@H]2[C@@H]3[C@H](O)C[C@@H]4C[C@H](O)CC[C@]4(C)[C@H]3C[C@H](O)[C@]12C", "outcome": "inactive"},
      {"smiles": "CCCCC(CC)C(=O)OC(C)C", "note": "(stereo not given)", "outcome": "inactive"},
      {"smiles": "Cc1ccc(OC(=O)c2ccccc2O)cc1", "outcome": "inactive"},
      {"smiles": "C[Si](C)(C)O[Si](C)(C)C", "outcome": "inactive"},
      {"smiles": "CS(C)=O", "outcome": "inactive"},
      {"smiles": "CCC1(C)NC(=O)NC1=O", "note": "(stereo not given)", "outcome": "inactive"},
      {"smiles": "COCCOCCOCCO", "outcome": "inactive"},
      {"smiles": "Cc1c(Cl)cccc1[N+](=O)[O-]", "outcome": "inactive"},
      {"smiles": "C=CCCC(=O)/C=C/C1C(C)=CCCC1(C)C", "note": "(stereo not given)", "outcome": "inactive"},
      {"smiles": "CCOC(=O)CCc1ccccc1", "outcome": "inactive"},
      {"smiles": "Nc1ccccc1[N+](=O)[O-]", "outcome": "inactive"},
      {"smiles": "O=Cc1ccccc1S(=O)(=O)O", "outcome": "inactive"},
      {"smiles": "N#Cc1cscn1", "outcome": "inactive"},
      {"smiles": "O=C(Nc1ccc([N+](=O)[O-])cc1)Nc1ccc([N+](=O)[O-])cc1", "note": "(tested in a mixture with another compound)", "outcome": "inactive"},
      {"smiles": "COC(=O)c1ccc(C)cc1C1=NC(C)(C(C)C)C(=O)N1", "note": "(stereo not given) (tested in a mixture with another compound)", "outcome": "inactive"},
      {"smiles": "CCCCOC(=O)CCCCCCCC(=O)OCCCC", "outcome": "inactive"},
      {"smiles": "O=C(O)CCCCCCCCC(=O)O", "outcome": "inactive"},
      {"smiles": "C=Cc1ccc(C(C)(C)C)cc1", "outcome": "inactive"},
      {"smiles": "CC(C)CC(C)CC(O)CC(C)C", "note": "(stereo not given)", "outcome": "inactive"},
      {"smiles": "Nc1ccc2cc(S(=O)(=O)O)cc(O)c2c1N=Nc1ccccc1C(F)(F)F", "outcome": "inactive"},
      {"smiles": "NCc1ccco1", "outcome": "inactive"},
      {"smiles": "C=CC(C)(O)CCC=C(C)C", "note": "(stereo not given)", "outcome": "inactive"},
      {"smiles": "Nc1c(Cl)cc(Cl)cc1[N+](=O)[O-]", "outcome": "inactive"},
      {"smiles": "CC(C)(C)c1ccc(C(=O)O)cc1", "outcome": "inactive"},
      {"smiles": "O=c1[nH]c(=O)c2cn[nH]c2[nH]1", "outcome": "inactive"}
    ]}
  ]
}
